Several values for one entry are separate records, joined by “and”; a condition that tells them apart may be missing. Identical values can stand only once. Records with an inconclusive call do not appear. Where a call stands in place of a potency, no number is given. More than one record can exist for a structure, and the calls need not agree. Activity calls are given as the source filed them. The call rests on the fitted dose curve; in most records, active means well fitted activation curve with a large enough effect in the repeat runs; inconclusive means weak or mixed curves; inactive means flat fitted curve, though single readings scatter.
Assay: A CellTox Green Cytotoxicity Assay to monitor cytotoxicity in HepG2 cells - 40 hour (AID 1224879); further: nearly all actives have a fitted effect of over 40% in size
Conditions: CellTox Green fluorescence; series mostly up to 76.8 µM
Text: National Center for Advancing Translational Sciences [NCATS]
NIH Chemical Genomics Center [NCGC]
U.S. Environmental Protection Agency [EPA]
National Institutes of Environmental Health Sciences [NIEHS]
National Toxicology Program [NTP]
Cell-based models are critical for drug discovery. Determining the natural cytotoxic effects resulting from test compounds is an essential research activity. A CellTox Green Cytotoxicity Assay to monitor cytotoxicity in real time of continues cell culture during 40 hours of the compound treatment was used to screen Tox21 10K library compounds in HepG2 cells. CellTox Green Cytotoxicity Assay is a nonlytic, homogeneous, biofluorescent method to measure cytotoxicity in cell culture after experimental manipulation. The assay system uses a proprietary asymmetric cyanine dye that is excluded from viable cells but preferentially stains the dead cell's DNA. […] Viable cells produce no appreciable increases in fluorescence. Therefore, the fluorescence signal produced by the binding interaction with dead cell DNA is proportional to cytotoxicity.
The mixture of HepG2 cell suspension and reagents were dispensed at 600cells/6 ul/well in 1536-well tissue culture treated black solid bottom plates using a Multidrop dispenser. After the assay plates were incubated at a 37 C/5% CO2 incubator for 5 hours, 23 nL of compounds dissolved in DMSO, positive and negative controls was transferred to the assay plate by a pintool work station. The plates were incubated at 37 C for 40 hours. The fluorescence intensity were measured at 0h, 8h, 16h, 24h, 32h and 40h time points using ViewLux plate reader during compound treatment.
Potency means the concentration at half of the fitted maximal effect.

SMILES | Potency
NCC1(CC(=O)O)CCCCC1 | inactive
CCN[C@@H](C)Cc1cccc(C(F)(F)F)c1 | inactive
C#CCOC(=O)/C=C(C)/C=C/CC(C)CCCC(C)C (stereo not given) | inactive
CC(C)c1ccc(O)cc1 | inactive
ClC(Cl)(Cl)Cl | inactive
N=C(N)[Se] | inactive
CC(C)NCC(O)c1ccc([N+](=O)[O-])cc1 (stereo not given) | inactive
CCOC(=O)N(C)N=O | inactive
COC[C@@H](NC(C)=O)C(=O)NCc1ccccc1 | inactive
CC(Cl)(Cl)Cl | inactive
CC(Cc1ccccc1)NCCn1cnc2c1c(=O)n(C)c(=O)n2C (stereo not given) | inactive
NC(=O)OCCCc1ccccc1 | inactive
C(COCC1CO1)OCC1CO1 (stereo not given) | inactive
CCC(=O)OC1(c2ccccc2)CCN(C)CC1 | inactive
COP(=O)(O)OC | inactive
CCN(CCO)CCO | inactive
CCCC[N+](=O)[O-] | inactive
O=P(O)(O)c1ccccc1 | inactive
CCOC(=O)C(SP(=S)(OC)OC)c1ccccc1 (stereo not given) | inactive
C=C(C)[C@H]1CN[C@H](C(=O)O)[C@H]1CC(=O)O | inactive

SMILES | Potency
Oc1ccc(Cc2ccc(O)cc2)cc1 | inactive
COc1cccc([C@@]2(O)CCCC[C@@H]2CN(C)C)c1 | inactive
CCCC(C)(COC(N)=O)COC(N)=O | inactive
COP(=O)(OC)O/C(C)=C/C(=O)N(C)C | inactive
CC(C)(C)C(=O)C(Cl)Cl | inactive
OCC(Cl)CCl (stereo not given) | inactive
CCCCOC(C)=O | inactive
C=C(Cl)CSC(=S)N(CC)CC | inactive
CCNc1nc(Cl)nc(NC(C)(C)C)n1 | inactive
CCC(C)C(C)(COC(N)=O)COC(N)=O (stereo not given) | inactive
ClCC1CO1 (stereo not given) | inactive
COc1ccccc1OC | inactive
N[C@@H]1C[C@H]1c1ccccc1 | inactive
CCC(CC)(CNC(=O)CCCO)c1cccc(OC)c1 | inactive
CC(C)[N+](C)(CCC(C(N)=O)(c1ccccc1)c1ccccc1)C(C)C | inactive
CS(=O)(=O)Cl | inactive
COC1=CC(=O)O[C@@H](/C=C/c2ccccc2)C1 | inactive
O=C1C2CC=CCC2C(=O)N1SC(Cl)(Cl)Cl (stereo not given) | inactive and 10.8 µM (active)
ClCCN1CCCC1 | inactive
NC1(c2ccccc2)CCCCC1 | inactive
